Hits are enriched below; roughly 6.2% of the tested compounds scored in any of these assays.
MARV entry inh: qHTS for inhibitors of binding or entry into cells for Marburg Virus; Marburg virus pseudotyped entry inhibition, cell reporter; Potency, µM (titrated, usually from 37.8 µM), for inactives: top-dose activity change, negative = inhibition, hits mostly inhibitors; 1.8% of 300,000 active; AID 540276, 2011; calls by dose curve; tested in HEK293 cells; also: potency is read from the fitted curve at half-maximal effect
HCMV inh: qHTS Assay for inhibitors of the human cytomegalovirus (HCMV). 4.5% of 410,000 active. HFF cells, HCMV-luciferase reporter, 72 h; active compounds read low. activity change, negative = inhibition, % at 57.5 µM. AID 1259415, 2018; in the data active = activity change below about -60%; inconclusive = no clear call, values can overlap the other calls; inactive = above about -39%
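Steps: HFFs plated, 16 h 37C; compounds added; HCMV-luciferase added to MOI 1 PFU/cell; 72 h 37C; OneGlo reagent, 5 min room temperature; luminescence read, normalized to controls.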
Lassa entry inh: qHTS for Inhibitors of binding or entry into cells for Lassa Virus; Lassa virus pseudotype entry inhibition, cell reporter; Potency, µM (top dose mostly 37.9 µM), for the others: at the top dose activity change, negative = inhibition, most hits filed as inhibitors; 1.2% of 300,000 active; AID 540256, 2011; calls by dose curve; tested in HEK293 cells; also: potency is read from the fitted curve at half-maximal effect; nearly all actives have a fitted effect of over 50% in size
FMDV inh: High Throughput Screening for Foot and Mouth Disease Virus Antivirals | FMDV antiviral cell-based qHTS | Potency, µM (titrated, usually from 57.9 µM), for the others: top-dose activity change, negative = inhibition, hits mostly inhibitors | 1.2% of 410,000 active; calls by dose curve; tested in HEK293T cells; also: read-out not given here; potency is read from the fitted curve at half-maximal effect; nearly all actives have a fitted effect of over 45% in size
Active calls of the source: *; u = inconclusive; x = no result given; + = active, no number; ! = a repeat was not active; [ ] = remark or other dose. % is scaled to controls: 0 for no effect and ±100 for the full control effect.

SMILES | MARV entry inh | HCMV inh | Lassa entry inh | FMDV inh
O=C(Nc1nc(-c2ccccn2)cs1)c1ccc(Br)s1 | u | -98.6* | u | 0.0%
CCC1CN(CCNC(=O)C2CCCCN2C)Cc2cc(OC)ccc2O1 (stereo not given) | x | x | x | -4.1%
C[C@@H](NC(=O)c1ncn2c1c(=O)[nH]c1cccnc12)c1ccccc1 | x | 14.7 | x | -12.8%
FC(F)(F)c1ccccc1CN1CCCC(N2CCN(c3ccccc3)CC2)C1 (stereo not given) | x | -60.9* | x | -13.4%
CCOc1cccc(/C=C/c2ccc3cccc(O)c3n2)c1OC | u | -92.5* | u | -16.4%
O=C(Nc1ccc(Cc2ccncc2)cc1)c1ccc([N+](=O)[O-])o1 | u | -100.9* | u | 10.1%
O=C1NC(c2ccccn2)Nc2sc3c(c21)CCC3 (stereo not given) | 10.9% | -103.4* | 2.5% | 37.5%
COc1cc2c(cc1OC)CN(CC(=O)Nc1ccc(Cl)cc1Cl)CC2 | -1.1% | u | u | -17.5%
COc1cc(=O)n2c(c1C(=O)NCc1ccco1)CCN(Cc1ccc(F)cc1Cl)CC2 | x | x | x | -3.0%
COc1ccc(O[C@@H]2[C@H](O)CO[C@H]2/C=C/C#Cc2ccccc2)cc1 | 7.5%[14.2 µM] | x | x | x
CC(=O)NCCc1cc2ccc(C)c(C)c2[nH]c1=O | x | -0.5 | x | 5.3%
C[C@@H]1O[C@@H](OC[C@H]2O[C@@H](Oc3c(-c4ccc(OCCO)c(OCCO)c4)oc4cc(OCCO)cc(O)c4c3=O)[C@H](O)[C@@H](O)[C@@H]2O)[C@H](O)[C@H](O)[C@H]1O | x | x | x | -2.7%
CCc1cccc(NC(=O)c2cnc(SC)nc2-c2ccccc2)c1 | x | -16.6 | 15.8%[46.1 µM] | -5.6%
COC(=O)C1=C(C)N(Cc2cccc(C(F)(F)F)c2)C(=NCc2ccc3c(c2)OCO3)NC1c1ccc(F)cc1 (stereo not given) | x | -85.3* | x | x
CCc1ccc2[nH]c3nc(SCC(=O)NCC4CCCO4)nnc3c2c1 (stereo not given) | u | u | x | -22.8%
CCOc1ccc(N(C)S(=O)(=O)c2cc(-c3cc(C)no3)ccc2CC)cc1 | u | -90.0* | u | 17.8µM*
COc1ccc(CCNC(=O)CSc2nc3ccccc3nc2Cc2ccc(Cl)cc2)cc1OC | x | 8.1 | 5.4%[46.1 µM] | u
O=C(Nc1ccccc1Cl)C1CCN(c2nc3ccccc3nc2C(F)(F)F)CC1 | x | 6.5 | -3.8%[46.1 µM] | 4.8%
COc1cc(C(O)c2nc(C(=O)NCCN3CCOCC3)cs2)cc(OC)c1OC (stereo not given) | x | -18.0 | x | x
C=CCC12OC3(OC)CC1[C@H](C)[C@@H](c1ccccc1)C2[C@@]3(C)O (stereo not given in full) | 0.3%[14.2 µM] | x | x | x
O=C(Nc1ccc(-c2nc3cccnc3s2)cc1)c1cccnc1Cl | u | 87.0 | 3.55µM* | 2.9%
Cc1ccc(N2C(=O)NC(=O)/C(=C/C=C/c3ccco3)C2=O)cc1 | u | -98.3* | -26.9% | u
COc1cc(CNCc2ccccn2)ccc1OCc1ccccc1Cl | u | -66.8* | -17.9% | u
CCN(CCO)C(=O)c1cnn(-c2ncc3c(n2)-c2ccccc2CCC3)c1C1CC1 | x | x | x | 37.9%
COc1ccc2c(c1)sc1ncc(C(=O)NCc3ccc(OC(C)C)cc3)c(=O)n12 | u | 17.8 | x | 7.9%
SMILES | MARV entry inh | HCMV inh | Lassa entry inh | FMDV inh
CCN(CC)C(=O)CSc1n[nH]c(=O)n1CCc1ccccc1 | 3.2%[46.1 µM] | 38.7 | 2.7% | 12.7%
NS(=O)(=O)c1ccc(CCNC(=O)c2cc(-c3cccs3)nc3ccccc23)cc1 | 7.94µM* | -39.0 | u | 0.5%
CCOC(=O)[C@]12CCC=C1N(Cc1cccc3ccccc13)C(=O)[C@H](CC(=O)NCc1ccc(OC)c(OC)c1)C2 | x | -64.8* | x | 35.5µM*
CC(=O)N1c2ccc(C)cc2Sc2c1ccc1ccccc21 | u | -61.5* | u | -22.5%
CC(=O)O[C@@H]1N=C(c2ccccc2)c2ccccc2NC1=O | 15.0% | x | x | x
N/C(=N\OC(=O)c1ccc(Cl)cc1[N+](=O)[O-])c1ccccn1 | u | -37.6 | u | -14.4%
CCOC(=O)c1c(C)[nH]c(C)c1C(=O)COC(=O)c1cccc(S(=O)(=O)N(CC)CC)c1 | -2.5% | -26.4 | 22.4µM* | -10.4%
Cc1nn2c(=O)cc(COC(=O)c3ccc(NC(=O)c4cccc(Br)c4)cc3)nc2s1 | x | 11.1 | 14.5%[46.1 µM] | 17.8µM*
O=C(Cn1cc(C(=O)c2ccccc2)c2ccccc21)Nc1ccc(Br)cc1 | u | -35.1 | -20.1%[46.1 µM] | 0.0%
CCN(CC)CCn1c(=N)n(CC(O)COc2ccccc2)c2ccccc21 (stereo not given) | 4.47µM* | 0.0 | 6.4% | -23.5%
O=C1NC(=O)C(=Cc2ccc(-c3ccccc3[N+](=O)[O-])o2)C(=O)N1 | u | -1.6 | 17.5% | 35.5µM*
CCCCNCCCOc1cccc(Cl)c1Cl | 14.6µM* | -21.7 | -0.7% | x
CCOC(=O)c1cnc(-c2ccccc2)nc1Oc1ccc(Cl)c(Cl)c1 | -12.9% | 71.6 | 8.5% | -21.2%
CCCCNS(=O)(=O)c1ccc(NC(=O)Cc2ccc(OC)cc2)cc1 | u | -67.0* | -17.2%[46.1 µM] | -1.9%
CN(C(=O)CSc1nc2ccc(NC(=O)c3cccc(F)c3)cc2s1)c1ccccc1 | u | -74.6* | -26.2%[46.1 µM] | u
CCc1ccc(OCC(=O)NC(NC(=S)Nc2ccccc2C)C(Cl)(Cl)Cl)cc1 (stereo not given) | u | u | u | -9.1%
CCOC(=O)C1(CCOC)CCN(C(=O)Cc2ccsc2)CC1 | x | 63.0 | x | -7.8%
O=S(=O)(c1ccc(-c2csc(-c3cccnc3)n2)cc1)N1CCOCC1 | u | -63.9* | 2.0% | -22.1%
CCOC(=O)C1(Cc2cccc(OC)c2)CCN(Cc2ccccc2OC)CC1 | u | -61.9* | -26.0% | u
CC1CCCCN1c1ncnc(N)c1[N+](=O)[O-] (stereo not given) | -5.2%[46.1 µM] | -77.3* | x | -17.8%
O=C(CN1CCN(C(=O)c2ccco2)CC1)Nc1ccc(Cl)c(S(=O)(=O)N2CCOCC2)c1 | 5.2%[46.1 µM] | -37.1 | -1.9% | -18.8%
CCC(=NCc1ccco1)c1c(O)n(-c2ccc(C)cc2)c(=O)[nH]c1=O | u | -9.4 | 0.58µM* | -17.0%
Cc1cccc(NC(=S)N/N=C2\CC(C)(C)Oc3ccc(O)cc32)c1 | 4.47µM* | -16.2 | -9.1%[46.1 µM] | u
CCCCn1cnc2cc(NC(=O)c3cc(OC)c(OC)c(OC)c3)ccc21 | 4.0%[46.1 µM] | 88.4 | 15.3%[46.1 µM] | -18.8%
CSc1ccc(CN2CCC(n3nccc3NC(=O)CCCc3ccccc3)CC2)cc1 | u | -68.3* | u | -15.4%
SMILES | MARV entry inh | HCMV inh | Lassa entry inh | FMDV inh
COC(=O)C(Nc1cc(OC)ccc1OC)(c1cccc(OC)c1)C(Nc1cc(OC)ccc1OC)c1ccc(Br)cc1 (stereo not given) | x | -20.3 | x | x
COc1ccc(C/C(N)=N/n2cnnc2)cc1 | 5.4% | u | 17.3% | x
Cc1cc(C)n2c(SCC(=O)N3CCN(S(=O)(=O)c4ccc(Cl)cc4)CC3)nnc2n1 | 14.4%[46.1 µM] | -73.2* | -11.5% | 5.9%
CC1(C(=O)NS(=O)(=O)c2cccc(Cl)c2)CCN1C(=O)CCc1ccccc1 (stereo not given) | x | -4.2 | x | 0.0%
Cc1onc(NC(=O)CSCC(=O)O)c1Br | 7.2%[46.1 µM] | -72.6* | -14.9%[46.1 µM] | 1.4%
COC(=O)CS(=O)(=O)c1nc2ccccc2nc1N1CCCCC1 | -29.2%[46.1 µM] | -66.2* | 20.1%[46.1 µM] | -14.0%
